This note sets out measurements from the supplement of paper PMC7366291.

Structures are written as SMILES. Where a name gives a salt, the structure may show the parent alone.

For this assay, the system named is Danio rerio Tg(wt1b:EGFP) embryo, pronephros. Kind of assay: fraction of imaged embryos annotated as normal kidney; higher = less nephrotoxic; extreme values may be limits of the assay. To be noted: 25 µM; exposure: 24-48 hpf. An outline of the steps:
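Embryos of the Tg(wt1b:EGFP) zebrafish line were dechorionated and held in 12-well plates with 25 μM compound in 0.5% DMSO and 5 mM HEPES-buffered E3 containing 0.003% PTU, from 24 to 48 hpf at 28.5°C. Larvae were then anaesthetised with tricaine, set dorsal side up in agarose-filled 96-well plates, and their pronephroi imaged by widefield fluorescence at 470 nm over 10 z-slices. Each value is the fraction of embryos per treatment placed in the normal-kidney category after manual annotation of maximum projections.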
Take `CNCCC=C1c2ccccc2CCc2ccccc21` [Nortriptyline hydrochloride]: the “fraction of imaged embryos annotated as normal kidney” value (from here on “fraction of imaged embryos annotated”) came out at 0.833.
To `CCCc1cc(=O)[nH]c(=S)[nH]1` [Propylthiouracil] belongs 1; to `CN(C/C=C/c1ccccc1)Cc1cccc2ccccc12` [Naftifine hydrochloride], 0.9; to `CN(C)CCC=C1c2ccccc2CCc2ccccc21` [Amitryptiline hydrochloride], 0.917.
To `O=C(NCCNCC(O)COc1ccc(O)cc1)N1CCOCC1` (stereo not given) [Xamoterol hemifumarate] belongs 1; to `COC(=O)C1=C(C)NC(C)=C(C(=O)OCCN(C)Cc2ccccc2)C1c1cccc([N+](=O)[O-])c1` (stereo not given) [Nicardipine hydrochloride], 0.909; to `Oc1ccc(OCc2ccccc2)cc1` [Monobenzone], 0.25.
`OC(CCN1CCCCC1)(c1ccccc1)c1ccccc1` [Pridinol methanesulfonate salt]: the “fraction of imaged embryos annotated” value is 1.
On to `Cc1cccc(CN2CCN(C(c3ccccc3)c3ccc(Cl)cc3)CC2)c1` (stereo not given) [Meclozine dihydrochloride], for which the “fraction of imaged embryos annotated” value is 0.417.
In the case of `C[C@H](CS)C(=O)N1CCC[C@H]1C(=O)O` [Captopril], the “fraction of imaged embryos annotated” value came to 1.
The result for `CC[C@@H]1C(=O)OC[C@@H]1Cc1cncn1C` [Pilocarpine nitrate] reads 0.667; that for `CC(C)/N=c1\cc2n(-c3ccc(Cl)cc3)c3ccccc3nc-2cc1Nc1ccc(Cl)cc1` [Clofazimine], 0.75; that for `COc1ccc(NS(=O)(=O)c2ccc(N)cc2)nn1` [Sulfamethoxypyridazine], 1.
In the case of `CCn1cc(C(=O)O)c(=O)c2ccc(C)nc21` [Nalidixic acid sodium salt], the “fraction of imaged embryos annotated” value is 0.25.
The result for `COC1=CC(=O)C[C@@H](C)[C@]12Oc1c(Cl)c(OC)cc(OC)c1C2=O` [Griseofulvin] reads 0.917; that for `NS(=O)(=O)c1cc2c(cc1C(F)(F)F)NC(Cc1ccccc1)NS2(=O)=O` (stereo not given) [Bendroflumethiazide], 0.875; that for `CC(C(=O)O)c1ccc(C(=O)c2ccccc2)s1` (stereo not given) [Tiaprofenic acid], 0.667.
Turning to `CC(C)(C)NC(=O)[C@@H]1C[C@@H]2CCCC[C@@H]2CN1C[C@@H](O)[C@H](Cc1ccccc1)NC(=O)[C@H](CC(N)=O)NC(=O)c1ccc2ccccc2n1` [Saquinavir mesylate], the “fraction of imaged embryos annotated” value is 0.909.
As for `CC(C)(Oc1ccc(Cl)cc1)C(=O)O` [Clofibric acid], the “fraction of imaged embryos annotated” value stood at 0.667.
To `CCN(CC)CCCC(C)Nc1c2ccc(Cl)cc2nc2ccc(OC)cc12` (stereo not given) [Quinacrine dihydrochloride hydrate] belongs 0.75.
The result for `O=C(O)CCc1nc(-c2ccccc2)c(-c2ccccc2)o1` [Oxaprozin] reads 0; that for `CCCc1cc(C(N)=S)ccn1` [Prothionamide], 0.917.
To `C[C@]1(Cn2ccnn2)[C@H](C(=O)O)N2C(=O)C[C@H]2S1(=O)=O` [Tazobactam] belongs 0.75.
For `CC(=O)O[C@]1(C(C)=O)CC[C@H]2[C@@H]3C=C(Cl)C4=CC(=O)[C@@H]5C[C@@H]5[C@]4(C)[C@H]3CC[C@@]21C` [Cyproterone acetate], the “fraction of imaged embryos annotated” value came to 0.917.
The result for `C[C@]12C=CC(=O)C=C1CC[C@@H]1[C@@H]2[C@@H](O)C[C@@]2(C)[C@H]1CC[C@]2(O)C(=O)CO` [Prednisolone] reads 0.75; that for `NS(=O)(=O)c1cc2c(cc1Cl)NC(CC1CCCC1)NS2(=O)=O` (stereo not given) [Cyclopenthiazide], 1.
The result for `CN1CCC(=C2c3ccccc3CC(=O)c3sccc32)CC1` [Ketotifen fumarate] reads 0.833; that for `CCCCC1(COC(=O)CCC(=O)O)C(=O)N(c2ccccc2)N(c2ccccc2)C1=O` [Suxibuzone], 0.75.
To `COc1cc(OC)c(C(=O)CCCN2CCCC2)c(OC)c1` [Buflomedil hydrochloride] belongs 0.917; to `CCN(CC)CC#CCOC(=O)C(O)(c1ccccc1)C1CCCCC1` (stereo not given) [Oxybutynin chloride], 1.
Turning to `CC(=O)Oc1cc(C(C)C)c(OCCN(C)C)cc1C` [Moxisylyte hydrochoride], the “fraction of imaged embryos annotated” value was 0.917.
Turning to `O=C(OCCOCCO)c1ccccc1Nc1cccc(C(F)(F)F)c1` [Etofenamate], the “fraction of imaged embryos annotated” value worked out at 0.
In the case of `COc1ccc(-c2ccc3cc(C(=O)O)ccc3c2)cc1C12CC3CC(CC(C3)C1)C2` [Adapalene], the “fraction of imaged embryos annotated” value stood at 0.833.
To `Cc1cc(NC(=O)C2=C(O)c3ccccc3S(=O)(=O)N2C)no1` [Isoxicam] belongs 0.917; to `CNC1(C)C2CCC(C2)C1(C)C` (stereo not given) [Mecamylamine hydrochloride], 0.833.
